Assay results: PubChem BioAssay (NCATS)
Several values for one entry are separate records, joined by “and”; a condition that tells them apart may be missing. Equal entries are not always repeated. Records with an inconclusive call do not appear. Activity calls are given as the source filed them. The call rests on the fitted dose curve; in most records, active means well fitted activation curve with a large enough effect in the signal ratio (not every such curve was filed as active); inconclusive means small, poorly fitted or top-dose-only effect, or a change in a side signal; inactive means flat fitted curve, though single readings scatter; the % refers to the signal ratio.

experiment: qHTS assay for small molecule activators of the p53 signaling pathway (AID 651743); settings: HCT-116 p53RE-bla, beta-lactamase FRET ratio, 16 h; activation: hits give high values; on activation: series mostly up to about 92 µM; % of control where 0% means no effect
Excerpt: National Center for Advancing Translational Sciences [NCATS] NIH Chemical Genomics Center [NCGC] U.S. Environmental Protection Agency [EPA] National Institutes of Environmental Health Sciences [NIEHS] National Toxicology Program [NTP] Assay Overview: p53, a tumor suppressor protein, is activated following cellular insult, including DNA damage and other cellular stresses. The activation of p53 regulates cell fate by inducing DNA repair, cell cycle arrest, apoptosis, or cellular senescence. The activation of p53, therefore, is a good indicator of DNA damage and other cellular stresses. The CellSensor p53RE-bla HCT-116 cell line (Invitrogen) contains a stably integrated beta-lactamase reporter gene under control of the p53 response elements. The activation of the report gene under culture conditions can be detected by fluorescence intensity. This cell line can be used to screen chemicals in a 1536-well plate format and to identify agonists that activate p53 signaling pathway.
Assay Protocol Summary: The p53RE-bla cells were dispensed at 4,000 cells/5 ul/well in 1536-well black wall/clear bottom plates using a Multidrop dispenser. After the assay plates were incubated at a 37 C/5% CO2 incubator for 5 hours, 23 nL of compounds dissolved in DMSO, positive controls or DMSO only was transferred to the assay plate by a pin tool. The plates were incubated at 37 C for 16 hours. After 1 uL of LiveBLAzer B/G FRET substrate was added using a Flying Reagent Dispenser, the plates were incubated at room temperature for 2 hours, and fluorescence intensity was measured by an Envision plate reader.
Potency means the concentration at half of the fitted maximal effect.

Compound | activation | Potency
CO[C@H]1/C=C/O[C@@]2(C)Oc3c(C)c(O)c4c(O)c(c5c(c4c3C2=O)NC2(CCN(CC(C)C)CC2)N=5)=NC(=O)/C(C)=C\C=C\[C@H](C)[C@H](O)[C@@H](C)[C@@H](O)[C@@H](C)[C@H](OC(C)=O)[C@@H]1C | -4.17% (inactive) | 
O=C1OC(O)C(C(Cl)Cl)=C1Cl (stereo not drawn) | -1.76% (inactive) | 
CC(=O)Nc1ccc(C(=O)CCl)cc1 |  | 31.6 µM (active)
CN(C)c1ccc(C2(c3ccc(N(C)C)cc3)OC(=O)c3cc(N(C)C)ccc32)cc1 |  | 50.1 µM (active)
O=Cc1ccc(Cl)c(Cl)c1 | -1.08% (inactive) | 
CN1[C@H]2CC(OC(=O)[C@H](CO)c3ccccc3)C[C@H]1[C@H]1O[C@H]12 (stereo partly drawn) | -1.86% (inactive) and -3.02% (inactive) | 
Cc1cccc(O)c1C | -2.61% (inactive) | 
C=CC(=O)OCCOCCOC(=O)C=C | 2.89% (inactive) | 
O=C=Nc1ccc(Cc2ccc(N=C=O)cc2)cc1 | 6.25% (inactive) and 1.32% (inactive) | 
O=C(/C=C/c1ccc(O)c(O)c1)OC1C[C@](O)(C(=O)O)C[C@@H](O)[C@H]1O (stereo partly drawn) | -1.07% (inactive) and -1.86% (inactive) | 
Cc1ccc(S(=O)(=O)Oc2ccc(N=Nc3ccc(-c4ccc(N=Nc5c(O)ccc6cc(S(=O)(=O)O)cc(S(=O)(=O)O)c56)c(C)c4)cc3C)cc2)cc1 | 1.02% (inactive) | 
C=C(C)c1ccccc1 | -1.34% (inactive) | 
CNc1ccc(O)cc1 | -13.4% (inactive) | 
